Measured values published in PubChem BioAssay (NCI).
About 83,000 compounds went through this panel and 20% of them were active in at least one assay; those are over-represented in the sample as a whole.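 Each cell line was grown in a 96-well plate and treated with one concentration of compound for 48 hours. Values below 10 were considered active.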 Activity calls are given as the source filed them.

Assays:
Experiment in all cases: NCI-60 one-dose screen, 48 h (100 = growth as untreated, 0 = no growth, -100 = all killed)
Settings in all cases: 10 µM unless noted
[1] = system: SR leukemia
[2] = system: RPMI-8226 leukemia
[3] = system: OVCAR-8 ovarian
[4] = system: OVCAR-5 ovarian
[5] = system: OVCAR-4 ovarian
[6] = system: SK-OV-3 ovarian
[7] = system: IGROV1 ovarian
[8] = system: OVCAR-3 ovarian
[9] = system: HS 578T breast
[10] = system: NCI/ADR-RES ovarian
[11] = system: T-47D breast
[12] = system: BT-549 breast
[13] = system: MDA-MB-435 melanoma
[14] = system: SW-620 colon
[15] = system: MCF7 breast
[16] = system: HCT-116 colon
[17] = system: HCC-2998 colon
[18] = system: KM12 colon

Measured: growth

Cn1cc(-c2nonc2-c2c[nH]c3ccc(F)cc23)c2cc(Br)ccc21
inactive: [1] 27% | [2] 46% | [3] 40.5% | [4] 58.7% | [5] 43.8% | [6] 64.4% | [7] 64% | [8] 60.3% | [9] 63.2% | [10] 42.1% | [11] 14.8% | [12] 65.9% | [13] 51% | [14] 64.5% | [15] 32.2% | [16] 35.1% | [17] 40.1% | [18] 29.4%

COc1cc2cc(Oc3ccc(NC(=O)Nc4ccccc4)cc3)c(C)nc2cc1OCCN1CCCCC1
active: [1] -25.9%
inactive: [2] 44.3% | [3] 46.5% | [4] 119% | [5] 83.1% | [6] 110% | [7] 92.3% | [8] 101% | [9] 70.4% | [10] 90.5% | [11] 88% | [12] 86.8% | [13] 61.8% | [14] 70.3% | [15] 31.9% | [16] 11.1% | [17] 73% | [18] 42.4%

Cc1cc2oc(=O)cc(CP(=O)(O)O)c2cc1O
inactive: [1] 106% | [2] 118% | [3] 99.5% | [4] 94% | [5] 103% | [6] 105% | [7] 91.6% | [8] 102% | [9] 94.5% | [10] 105% | [11] 98.8% | [12] 105% | [13] 99.9% | [14] 91.3% | [15] 88.9% | [16] 100% | [17] 103% | [18] 102%

O=C(/C=C\c1ccco1)/C=C/c1ccco1
inactive: [1] 103% | [2] 99.1% | [3] 99.8% | [4] 95.1% | [5] 105% | [6] 104% | [7] 110% | [8] 134% | [9] 105% | [10] 105% | [11] 112% | [12] 101% | [13] 98.3% | [14] 103% | [15] 101% | [16] 105% | [17] 101% | [18] 106%

O=c1nc(Nc2nc3ccccc3s2)[nH]c(=O)c2ccccc12
inactive: [1] 90.7% | [2] 106% | [3] 103% | [4] 107% | [5] 102% | [6] 64.3% | [7] 100% | [8] 109% | [9] 109% | [10] 103% | [11] 78.9% | [12] 97.5% | [13] 99.9% | [14] 101% | [15] 92.2% | [16] 103% | [17] 98.4% | [18] 98.5%

CCOC(=O)c1c(C)c2c(n1C)CSc1cc(S(=O)(=O)c3ccccc3)c(=O)[nH]c1-2
active: [12] 3.95% [100 µM]
inactive: [1] 45% [100 µM] | [2] 28.9% [100 µM] | [3] 34.4% [100 µM] | [4] 62.4% [100 µM] | [5] 26.4% [100 µM] | [6] 26.8% [100 µM] | [7] 30.6% [100 µM] | [8] 18.5% [100 µM] | [9] 53.6% [100 µM] | [10] 18.6% [100 µM] | [11] 12.3% [100 µM] | [13] 19.3% [100 µM] | [14] 35.9% [100 µM] | [15] 13.8% [100 µM] | [16] 11% [100 µM] | [17] 20.3% [100 µM] | [18] 16.5% [100 µM]

CN1CCN(C(=O)c2cc(-c3ccc4ncnc(N5CCc6cc(F)c(Cl)cc65)c4c3)cnc2N)CC1
active: [2] -25.7% | [4] 9.22% | [5] -12.7% | [7] -33.4% | [8] -42.8% | [9] -17.2% | [10] 8.74% | [11] -1.85% | [12] -20.4% | [13] -2.06% | [14] 4.9% | [15] 4.21% | [16] -30.3% | [17] -7.55%
inactive: [1] 14.7% | [3] 10.3% | [6] 10.9% | [18] 10.7%

O=C(Cn1nnc2ccccc21)N/N=C/c1ccccc1F
inactive: [1] 96.8% | [2] 101% | [3] 95.2% | [4] 108% | [5] 110% | [6] 98.2% | [7] 109% | [8] 108% | [9] 81.2% | [10] 109% | [11] 92% | [12] 101% | [13] 102% | [14] 96.7% | [15] 89.9% | [16] 101% | [17] 115% | [18] 91.9%

CCN1C(=O)N(CC)C2C1NN=c1s/c(=C3\C(=O)N(CCc4ccccc4)c4ccccc43)c(=O)n12 (stereo unspecified)
inactive: [1] 10.7% | [3] 13.5% | [4] 20.6% | [5] 38.3% | [6] 32.3% | [7] 18.9% | [11] 44.4% | [12] 14.2% | [14] 23.1% | [15] 11.6% | [17] 13.2% | [18] 13.9%
active: [2] 8.77% | [8] -16.9% | [9] 5.14% | [10] -9.34% | [13] -40.9% | [16] 2.18%

COc1cc(/C=C/c2cc(/C=C/c3ccc(O)c(OC)c3)n(C(=O)Nc3ccc(F)cc3)n2)ccc1O
inactive: [4] 31.3% | [5] 35.5% | [7] 17.4% | [9] 20% | [10] 27.9% | [11] 31.1% | [14] 10.5%
active: [1] 2.53% | [2] 3.32% | [3] 0.475% | [6] -18.7% | [8] 3.89% | [12] -8.33% | [13] -2.32% | [15] 9.49% | [16] 4.95% | [17] 6.92% | [18] 2.44%

CCCCCCOC(=O)CC1=C(C)/C(=C/c2[nH]c(-c3ccc[nH]3)cc2OC)N=C1C
active: [1] -44.5% | [2] -52.3% | [3] -55.1% | [4] -9.61% | [5] -29.2% | [6] -34.5% | [7] -8.74% | [8] -93.9% | [9] -27% | [10] -49.4% | [11] -32.8% | [12] -33.9% | [13] -82.4% | [14] -74% | [15] -24.1% | [16] -79% | [17] -47.5% | [18] -51.4%

N=C(N)c1ccc(-c2ccc(-c3ccc(Cl)cc3)o2)o1
inactive: [5] 46.2% | [6] 81.2% | [7] 37.7% | [9] 78.6% | [11] 26.5% | [12] 93.1%
active: [1] -28.8% | [2] -6.54% | [3] -55.4% | [4] 3.3% | [8] -86.1% | [10] -50.6% | [13] -89.1% | [14] -69.7% | [15] -70.9% | [16] -76.1% | [17] -81.1% | [18] -84.9%

Brc1ccc(-c2cnc3nonc3n2)cc1
active: [8] 9.13% | [13] 3.37%
inactive: [1] 19.9% | [2] 31.1% | [3] 80.5% | [4] 122% | [5] 42.7% | [6] 110% | [7] 81.1% | [9] 87.3% | [10] 79.7% | [11] 69.7% | [12] 115% | [14] 77.6% | [15] 28.2% | [16] 60% | [17] 91.3% | [18] 78.2%

Cn1cc(-c2csc(-c3cn(C(=O)OC(C)(C)C)c4ccccc34)n2)c2ccnc(Cl)c21
active: [5] 9.63%
inactive: [1] 26% | [2] 68.7% | [3] 48.2% | [4] 51.3% | [6] 71.3% | [7] 69.5% | [8] 61.3% | [9] 66.1% | [10] 60% | [11] 29.1% | [12] 84.2% | [13] 78.8% | [14] 56.2% | [15] 33.3% | [16] 30% | [17] 83.5% | [18] 50.4%

Cc1ccc(-c2csc(NC(=O)N3CCN(c4cc5c(cc4F)c(=O)c(C(=O)O)cn5C4CC4)CC3)n2)cc1
active: [2] 4.84% | [3] 7.72% | [6] -11.6% | [8] 7.6% | [12] 3.9% | [15] 6.05%
inactive: [1] 18.2% | [4] 23.2% | [5] 33.5% | [7] 17% | [9] 38.6% | [10] 21.8% | [11] 11.5% | [13] 17.6% | [14] 27.2% | [16] 11.4% | [17] 32.9% | [18] 11.4%

COc1ccc(/C=C/C(=O)c2ccc(NC(=O)CSc3nnc(-c4cc(-c5ccccc5)nc5ccccc45)n3-c3ccccc3)cc2)cc1
inactive: [1] 79.7% | [2] 96.6% | [3] 93.5% | [4] 93.4% | [5] 96% | [6] 109% | [7] 111% | [8] 102% | [9] 93.1% | [10] 97.1% | [11] 80.3% | [12] 96.3% | [13] 97.9% | [14] 96.6% | [15] 93.7% | [16] 98.7% | [17] 107% | [18] 89.5%

Cc1ccc2[nH]c(-c3ccc(S(C)(=O)=O)cc3)c(/C=N/N=C(N)N)c2c1
inactive: [1] 24.4% | [2] 39.2% | [3] 58.4% | [4] 101% | [5] 90.7% | [6] 57.7% | [7] 76.2% | [8] 27.6% | [9] 50.5% | [10] 49.4% | [11] 67.8% | [12] 76.9% | [14] 36.4% | [15] 64.6% | [16] 24.4% | [17] 74% | [18] 46.1%
active: [13] -21.9%
